Where “and” joins values, the source holds several entries; their conditions need not be identical. Identical values can stand only once. Results filed as inconclusive are left out. Where a call stands in place of a potency, no number is given. Some structures have more than one record in an assay (separate samples or runs), and their calls can disagree. Calls of active or inactive are those of the source. Unless noted, calls come from the whole dose curve; as a rule, active = well fitted curve in the direction sought with a large enough effect in the repeat runs; inconclusive = weak or mixed curves; inactive = no such curve, though single readings can be large; an effect the other way counts as inactive or inconclusive.
How the values were obtained:
[1] = A CellTox Green Cytotoxicity Assay to monitor cytotoxicity in HepG2 cells - 8 hour (AID 1224890); note: nearly all actives have a fitted effect of over 45% in size; note: potency is the fitted concentration of half-maximal effect
Outline: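 HepG2 cells were seeded together with the CellTox Green dye at 600 cells/well, left 5 h at 37 C/5% CO2, then given compounds in DMSO. Fluorescence from dye bound to dead-cell DNA was read repeatedly over 40 h of treatment at 37 C.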

[2] = qHTS assay to identify small molecule antagonists of the estrogen receptor alpha (ER-alpha) signaling pathway using the BG1 cell line in the presence of 0.1 nM 17-beta-estradiol - cell viability counter screen (AID 1259241); note: nearly all actives have a fitted effect of over 40% in size
Outline: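 In this screen, hormone-deprived VM7Luc4E2 cells were seeded at 4,000 per well, dosed with compound and 0.1 nM estradiol final, and incubated 22 hr at 37C and 5% CO2; fluorogenic live-cell protease signal reported viability.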

[3] = qHTS assay to identify small molecule antagonists of the androgen receptor (AR) signaling pathway using the MDA cell line in the presence of 0.5 nM R1881 - cell viability counter screen (AID 1259242); note: nearly all actives have a fitted effect of over 45% in size
Outline: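 MDA-kb2 cells (human breast carcinoma, stably carrying MMTV-luciferase reporter) were exposed to compounds with 0.5 nM R1881 (final) for 16 hr at 37C, 0% CO2; viability then read as live-cell protease fluorescence (CellTiter-Fluor, 30 min) in the same wells.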

[4] = molecular target: Estrogen receptor (Homo sapiens) (UniProt P03372); experiment: qHTS assay to identify small molecule antagonists of the estrogen receptor alpha (ER-alpha) signaling pathway using the BG1 cell line in the presence of 0.1 nM 17-beta-estradiol (AID 1259244); note: nearly all actives have a fitted effect of over 50% in size
Sequence of Estrogen receptor (Homo sapiens) (P03372 whole entry, looked up): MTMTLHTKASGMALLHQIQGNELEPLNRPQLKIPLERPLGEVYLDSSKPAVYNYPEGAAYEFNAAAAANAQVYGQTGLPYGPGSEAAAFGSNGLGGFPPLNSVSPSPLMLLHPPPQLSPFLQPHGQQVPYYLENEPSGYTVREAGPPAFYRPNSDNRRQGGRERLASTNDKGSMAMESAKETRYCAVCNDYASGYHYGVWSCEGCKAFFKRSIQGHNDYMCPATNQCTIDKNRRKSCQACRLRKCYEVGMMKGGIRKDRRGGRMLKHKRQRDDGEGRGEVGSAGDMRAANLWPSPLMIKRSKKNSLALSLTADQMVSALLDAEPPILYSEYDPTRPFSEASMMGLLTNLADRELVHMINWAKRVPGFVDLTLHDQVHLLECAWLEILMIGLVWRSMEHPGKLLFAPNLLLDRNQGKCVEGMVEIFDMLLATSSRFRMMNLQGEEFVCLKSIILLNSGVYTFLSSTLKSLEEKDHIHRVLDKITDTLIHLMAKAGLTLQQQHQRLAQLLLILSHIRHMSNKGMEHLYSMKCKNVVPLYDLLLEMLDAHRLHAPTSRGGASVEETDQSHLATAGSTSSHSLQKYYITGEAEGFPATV
Outline: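 VM7Luc4E2 cells (endogenous full-length ER-alpha, stable 4xERE-luciferase) were grown 5 days in phenol red-free medium with charcoal-stripped FBS, then exposed 22 h at 37C to compounds plus 0.1 nM (final) 17beta-estradiol; ONE-Glo luminescence read-out.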

[5] = qHTS assay to identify small molecule phospholipidosis (PLD) inducers (AID 1259344; active = well fitted curve in the direction sought with a large enough effect; an effect the other way counts as inactive or inconclusive)
Outline: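 Quantitative HTS in HepG2: compound plus LipidTOX Red dye for 24 h, paraformaldehyde fixation with Hoechst 33342, widefield high-content imaging; amiodarone as positive and DMSO as negative control.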

[6] = qHTS assay to identify small molecule HDAC inhibitors (AID 1259364); note: nearly all actives have a fitted effect of over 45% in size; note: potency is the fitted concentration of half-maximal effect
Outline: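 Wild-type HCT-116 cells were plated overnight, exposed to compounds for 2 h at 37 °C, then given HDAC-Glo class I/II luminogenic reagent for 30 min at room temperature before luminescence was read.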

[7] = qHTS assay to identify small molecule HDAC inhibitors - cell viability counter screen (AID 1259365); note: series mostly up to about 92 µM; nearly all actives have a fitted effect of over 50% in size
Outline: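 Measured quantity is CellTiter-Glo luminescence from wild-type HCT-116 cells after compound incubation of 2hr at 37C, 5% CO2; reagent developed 30min at room temperature.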

[8] = qHTS assay to identify small molecule agonists of the sonic hedgehog signaling (Shh) pathway - cell viability counter screen (AID 1259366); note: nearly all actives have a fitted effect of over 50% in size
Outline: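 In quantitative high-throughput format, 3T3 Gli1-Luc cells were exposed to compounds for 24hr and multiplexed for viability using CellTiter-Fluor, incubated 1hr at 37C before the fluorescence read.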

[9] = qHTS assay to identify small molecule agonists of the sonic hedgehog signaling (Shh) pathway (AID 1259368; calls by dose curve; note: series mostly up to about 92 µM; nearly all actives have a fitted effect of over 15% in size)
Outline: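 NIH/3T3-derived 3T3Gli1-Luc cells carrying a stably integrated Gli1 response element–firefly luciferase reporter were plated, left 4 hr at 37 C, then given compounds in DMSO for 24 hr. Luminescence was read 30 min after adding luciferase reagent.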

[10] = qHTS assay to identify small molecule antagonists of the sonic hedgehog signaling (Shh) pathway (AID 1259369; calls by dose curve; note: nearly all actives have a fitted effect of over 45% in size; note: potency is the fitted concentration of half-maximal effect)
Outline: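 NIH/3T3-derived 3T3Gli1-Luc cells with stably integrated Gli1-Luc reporter were preincubated 4hr at 37 C, then given compounds in DMSO plus Shh conditioned medium and incubated 24hr. Firefly luciferase luminescence read after 30min reagent at room temperature.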

[11] = molecular target: Estrogen receptor beta (Homo sapiens) (UniProt Q92731); experiment: qHTS assay to identify small molecule agonists of the estrogen receptor beta (ER-beta) signaling pathway (AID 1259377; active = well fitted activation curve with a large enough effect in the signal ratio in the repeat runs, not every such curve was filed as active; the % refers to the signal ratio)
Sequence of Estrogen receptor beta (Homo sapiens) (Q92731 whole entry, looked up): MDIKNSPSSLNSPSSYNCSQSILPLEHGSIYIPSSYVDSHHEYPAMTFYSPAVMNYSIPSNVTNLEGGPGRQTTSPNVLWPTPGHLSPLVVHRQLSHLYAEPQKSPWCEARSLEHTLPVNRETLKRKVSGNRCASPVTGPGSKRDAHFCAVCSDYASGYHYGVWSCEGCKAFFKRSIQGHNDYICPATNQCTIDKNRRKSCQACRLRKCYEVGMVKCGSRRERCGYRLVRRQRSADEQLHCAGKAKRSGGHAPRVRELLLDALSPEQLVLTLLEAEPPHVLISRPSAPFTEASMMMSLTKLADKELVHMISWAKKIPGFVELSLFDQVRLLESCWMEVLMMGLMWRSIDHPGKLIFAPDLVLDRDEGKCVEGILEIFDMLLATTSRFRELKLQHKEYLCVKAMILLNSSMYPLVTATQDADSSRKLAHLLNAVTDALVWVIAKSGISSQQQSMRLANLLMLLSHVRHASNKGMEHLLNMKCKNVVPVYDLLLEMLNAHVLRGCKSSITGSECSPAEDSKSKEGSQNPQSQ
Outline: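 Reporter cells (HEK293T, ER-beta-UAS-bla) receive compounds or DMSO after a 6 hr pre-incubation. They then incubate 16 hr at 37C/5% CO2, and fluorescence from LiveBLAzer B/G substrate is measured after 2 hours at room temperature.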

[12] = molecular target: Estrogen receptor beta (Homo sapiens) (UniProt Q92731); experiment: qHTS assay to identify small molecule antagonists of the estrogen receptor beta (ER-beta) signaling pathway (AID 1259378; active = well fitted inhibition curve with a large enough effect in the signal ratio in the repeat runs, not every such curve was filed as active; the % refers to the signal ratio; note: potency is the fitted concentration of half-maximal effect)
Outline: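 ER-beta-UAS-bla HEK293T cells in 2% charcoal-stripped FBS medium treated with compound plus 1nM final 17-beta-estradiol for 16 hr at 37C. Beta-lactamase reporter read by FRET substrate fluorescence after 2 hours at room temperature.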

[13] = qHTS assay to identify small molecule agonists of the estrogen receptor beta (ER-beta) signaling pathway - cell viability counter screen (AID 1259380); note: nearly all actives have a fitted effect of over 30% in size
Outline: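 ER-beta-UAS-bla HEK293T cells in medium with 2% charcoal-stripped FBS were preincubated 6 hr at 37C, dosed with compound in DMSO for 16 hr, then after the bla read, CellTiter-Glo was added for 30 min at room temperature; luminescence recorded.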

[14] = qHTS assay to identify small molecule antagonists of the estrogen receptor beta (ER-beta) signaling pathway - cell viability counter screen (AID 1259382); note: series mostly up to about 92 µM; nearly all actives have a fitted effect of over 55% in size
Outline: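 ER-beta-UAS-bla HEK293T cells (2,000/well, 2% charcoal-stripped FBS) were pre-incubated 6 hr at 37C, then given compound plus 1nM final 17-beta-estradiol for 16 hr. Viability was read in the same wells by CellTiter-Glo luminescence after 30 min at room temperature.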

[15] = qHTS assay to identify small molecule agonists or antagonists of the thyroid stimulating hormone receptor (TSHR) signaling pathway - wild type cell line counter screen (AID 1259384; calls by dose curve)
Outline: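 Wild-type Hek293 cells, 800/well, 18 h at 37C, then compound with Ro20-1724 for 30 min RT. cAMP by HTRF (cAMP-d2/anti-cAMP cryptate), 1 h RT, fluorescence read. 15 concentrations, triplicates.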

[16] = molecular target: Androgen receptor (Homo sapiens) (UniProt P10275); experiment: qHTS assay to identify small molecule antagonists of the androgen receptor (AR) signaling pathway using the MDA cell line in the presence of 0.5 nM R1881 (AID 1259243); note: nearly all actives have a fitted effect of over 50% in size
Sequence of Androgen receptor (Homo sapiens) (P10275 whole entry, looked up): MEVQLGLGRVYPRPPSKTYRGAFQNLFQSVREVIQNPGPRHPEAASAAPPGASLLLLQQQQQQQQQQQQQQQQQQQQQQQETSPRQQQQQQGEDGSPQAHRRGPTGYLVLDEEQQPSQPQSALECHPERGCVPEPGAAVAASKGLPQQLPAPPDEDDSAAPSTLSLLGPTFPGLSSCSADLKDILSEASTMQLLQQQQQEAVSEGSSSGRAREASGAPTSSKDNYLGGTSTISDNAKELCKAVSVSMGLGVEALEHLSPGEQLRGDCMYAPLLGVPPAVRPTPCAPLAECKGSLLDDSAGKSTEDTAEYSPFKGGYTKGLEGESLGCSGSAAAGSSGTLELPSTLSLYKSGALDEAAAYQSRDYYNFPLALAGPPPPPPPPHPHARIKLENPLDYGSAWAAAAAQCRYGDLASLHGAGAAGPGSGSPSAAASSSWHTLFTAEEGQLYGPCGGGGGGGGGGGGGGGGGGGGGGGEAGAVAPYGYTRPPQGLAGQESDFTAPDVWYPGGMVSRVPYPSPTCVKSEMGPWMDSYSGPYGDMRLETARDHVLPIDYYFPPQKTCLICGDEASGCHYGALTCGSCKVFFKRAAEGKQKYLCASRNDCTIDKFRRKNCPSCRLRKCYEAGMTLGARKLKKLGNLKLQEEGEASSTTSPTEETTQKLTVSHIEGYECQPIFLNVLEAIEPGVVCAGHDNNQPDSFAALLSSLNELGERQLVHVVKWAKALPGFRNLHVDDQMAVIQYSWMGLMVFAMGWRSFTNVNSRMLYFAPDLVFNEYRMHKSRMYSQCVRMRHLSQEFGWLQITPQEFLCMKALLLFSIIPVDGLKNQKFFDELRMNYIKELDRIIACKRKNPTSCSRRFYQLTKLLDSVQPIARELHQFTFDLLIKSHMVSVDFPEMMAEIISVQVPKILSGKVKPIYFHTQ
Outline: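 MDA-kb2 human breast carcinoma cells carrying an MMTV-luciferase reporter (AR- and GR-responsive) were plated, rested 5 hr at 37C, dosed with compounds, then stimulated with 0.5 nM R1881 (final) for 16 hr; luminescence was read after ONE-Glo.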

[17] = qHTS assay to identify small molecule agonists of the androgen receptor (AR) signaling pathway in the presence of an antagonist - cell viability counter screen (AID 1259379); note: series mostly up to about 92 µM; nearly all actives have a fitted effect of over 25% in size
Outline: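 MDA-kb2 human breast carcinoma cells (stable MMTV-luciferase, AR/GR responsive) were seeded 3,000 cells/well, pre-incubated 5 hr at 37C without CO2, then given 3.0uM nilutamide and compounds at 15 concentrations for 16 hr. Viability was read by CellTiter-Fluor fluorescence.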

[18] = molecular target: Androgen receptor (Homo sapiens) (UniProt P10275); experiment: qHTS assay to identify small molecule agonists of the androgen receptor (AR) signaling pathway in the presence of an antagonist (AID 1259381; calls by dose curve; note: nearly all actives have a fitted effect of over 15% in size)
Outline: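 MDA-kb2 human breast carcinoma cells carrying an MMTV-luciferase reporter (AR- and GR-responsive) were treated with compounds at 15 concentrations plus 3.0uM final nilutamide for 16hr at 37C without CO2; luminescence was read after ONE-Glo addition.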

[19] = qHTS assay to identify small molecule antagonists of the sonic hedgehog signaling (Shh) pathway - cell viability counter screen (AID 1259367); note: nearly all actives have a fitted effect of over 55% in size
Outline: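 Seed 3T3 Gli1-Luc cells at 2,000 per well; incubate 4 hr; add compound in DMSO, then conditioned medium; incubate at 37C with 5% CO2; add CellTiter-Fluor after 23 hr; read fluorescence 1 hr later.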

[20] = molecular target: Estrogen receptor (Homo sapiens) (UniProt P03372); experiment: qHTS assay to identify small molecule agonists of the estrogen receptor alpha (ER-alpha) signaling pathway in the presence of an antagonist (AID 1259383; calls by dose curve; note: top concentration of the series differs between compounds; nearly all actives have a fitted effect of over 15% in size)
Outline: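 VM7Luc4E2 cells (endogenous full-length ER-alpha, 4×ERE-luciferase) were precultured 5 days in phenol red-free medium with 10% charcoal-stripped FBS, given 10.0nM ICI-182,780 (final), then treated with compounds at 15 concentrations for 22hr at 37C; luminescence read with ONE-Glo.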

Structure (SMILES) | Potency [1] | Potency [2] | Potency [3] | Potency [4] | outcome [5] | Potency [6] | outcome [7] | Potency [8] | outcome [9] | Potency [10] | Potency [11] | Potency [12] | Potency [13] | Potency [14] | outcome [15] | outcome [16] | Potency [17] | Potency [18] | Potency [19] | Potency [20]
CC1=C(/C=C/C(C)=C/C=C/C(C)=C/CO)C(C)(C)CCC1 | inactive | inactive | inactive | inactive | inactive | inactive | inactive | inactive | inactive | 15.5 µM (active) | inactive | inactive and 64.4 µM (active) | inactive | inactive | inactive |  |  |  |  | 
CCCCCCCCCC(=O)O | inactive | inactive | inactive |  | inactive | inactive | inactive | inactive | inactive | inactive |  |  | inactive | inactive | inactive | inactive | inactive | inactive |  | 
CC1(C)O[C@@H]2C[C@H]3[C@@H]4C[C@H](F)C5=CC(=O)CC[C@]5(C)[C@H]4[C@@H](O)C[C@]3(C)[C@]2(C(=O)CO)O1 | 49 µM (active) and inactive | inactive | inactive | inactive | inactive | inactive | inactive | inactive | inactive | inactive | inactive | inactive | inactive | inactive | inactive |  | inactive |  | inactive | 
CCCCC(CC)C(=O)OCCOCCOCCOC(=O)C(CC)CCCC (stereo not drawn) | inactive | inactive | inactive | inactive |  | inactive | inactive | inactive | inactive | inactive | inactive | inactive | inactive | inactive | inactive | inactive | inactive | inactive | inactive | inactive
O=C(Cl)c1c(Cl)c(Cl)c(C(=O)Cl)c(Cl)c1Cl | inactive | inactive | inactive | inactive |  | inactive | inactive | inactive | inactive | inactive | inactive | inactive | inactive | inactive |  |  | inactive |  | inactive | inactive
OCC1CCCO1 (stereo not drawn) | inactive | inactive | inactive | inactive |  | inactive | inactive | inactive | inactive | inactive | inactive | inactive | inactive | inactive |  | inactive | inactive | inactive | inactive | 
Cc1cc(=O)[nH]c(C(C)C)n1 | inactive | inactive | inactive | inactive |  | inactive | inactive | inactive | inactive | inactive |  | inactive | inactive | inactive | inactive | inactive | inactive | inactive | inactive | 
CCCCC(CC)COC(=O)/C=C\C(=O)OCC(CC)CCCC (stereo not drawn) | inactive | inactive | inactive |  |  | inactive | inactive | inactive | inactive | inactive | inactive | inactive | inactive | inactive | inactive | inactive | inactive | inactive |  | 
c1ccc2ccccc2c1 | inactive | inactive | inactive | inactive | inactive | inactive | inactive | inactive | inactive | inactive |  |  | inactive | inactive | inactive |  |  |  | inactive | 
Oc1ccc(OCc2ccccc2)cc1 | inactive | inactive | inactive | inactive | inactive | 6.71 µM (active) and inactive | inactive | inactive | inactive | inactive | inactive | inactive | inactive | inactive | inactive |  | inactive | inactive | inactive | 
CCOC(=O)[C@H](CCc1ccccc1)N[C@@H](C)C(=O)N1Cc2ccccc2C[C@H]1C(=O)O | inactive | inactive | inactive | inactive | inactive | inactive | inactive | inactive | inactive | inactive and 16.8 µM (active) | inactive | inactive | inactive | inactive |  |  |  |  |  | inactive
C[C@@H]1O[C@@H](OC[C@H]2O[C@@H](Oc3c(-c4ccc(O)c(O)c4)oc4cc(O)cc(O)c4c3=O)[C@H](O)[C@@H](O)[C@@H]2O)[C@H](O)[C@H](O)[C@H]1O | inactive | inactive | inactive |  | inactive | inactive | inactive | inactive | inactive | inactive | inactive | inactive | inactive | inactive | inactive | inactive |  | inactive | inactive | 
O=C1O[C@H](CO)[C@@H](O)[C@H](O)[C@H]1O | inactive | inactive | inactive | inactive | inactive | inactive | inactive | inactive | inactive | inactive | inactive | inactive | inactive | inactive | inactive |  |  |  |  | 
O=S(=O)(O)CCS | inactive | inactive | inactive | inactive | inactive | inactive | inactive | inactive | inactive | inactive | inactive | inactive | inactive | inactive | inactive |  | inactive |  | inactive | inactive
Cc1ccc(C)c(C)c1 | inactive | inactive | inactive | inactive |  | inactive | inactive | inactive | inactive | inactive | inactive | inactive | inactive | inactive | inactive | inactive |  | inactive | inactive | inactive
OC[C@@H](O)[C@H](O)[C@H](O)[C@@H](O)CO | inactive | inactive | inactive | inactive | inactive | inactive | inactive | inactive | inactive | inactive |  |  | inactive | inactive | inactive |  | inactive |  | inactive | inactive

From PubChem BioAssay (Tox21)
